Test results published in PubChem BioAssay.
“And” between values parts separate entries of the source, which are not always exact repeats. Equal values may be shown once. A structure can be active in one record and inactive in another. The source made the active and inactive calls.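 The calls were made as follows, unless noted: active = compounds whose cell count with miR-34 switched on is under 0.7 times the count with it off; inactive = the rest.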

Columns and labels:
[1] = hESC survival regulators, cell-based (AID 493140; call rule not given here;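 also: cells exposed to compounds for four days before counting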); settings: human embryonic stem cell survival screen; stronger effect = higher value
[2] = liver-stage malaria parasite growth inhibition, primary screen, cell-based, HepG2, luciferase luminescence, HepG2 viability (AID 624349; in the data active = parasite load remaining mostly below about 12%, no sharp cut-off; inactive = mostly above about 10%;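 also: 100% = mean of DMSO negative control wells on the same plate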); settings: P. berghei liver stage in HepG2, luciferase luminescence, concentration not given here; parasite load remaining: stronger effect = lower value; viability: measured here: HepG2 viability without parasites
[3] = stimulators of nuclear beta-catenin in C2C12, primary screen, imaging, WNT3A-conditioned medium, mouse C2C12, NPC library (AID 1117326; in the data active = nuclear beta-catenin stimulation mostly above about 4.2%, no sharp cut-off; inactive = mostly below about 10%); settings: stronger effect = higher value
[4] = stimulators of insulin release from INS-1E, primary screen, cell-based, 5 mM glucose, NPC library (AID 1117329;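 active = compound raises insulin release from rat beta cells at 5 mM glucose, no numeric limit stated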); settings: rat INS-1E insulin secretion, at 10 µM, stronger effect = higher value
[5] = growth inhibition of GSK3B-pretreated HCT116 cells – cell-based, CellTiter-Glo, 0.2 to 20 µM (AID 1117336;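 active = compounds lowering colon cancer cell viability after pretreatment blocking the GSK3B kinase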); settings: HCT116 viability after GSK3B inhibitor, at 20 µM, stronger effect = higher value
[6] = inhibition of endothelial tube formation, primary screen, imaging, VEGF stimulated, CD31 staining, tube area, NPC library (AID 1117340;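 active = compound that reduces growth-factor-driven endothelial tube area in a mixed cell culture, no cutoff stated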); settings: VEGF-stimulated ADSC/ECFC co-culture, at 10 µM, stronger effect = higher value
[7] = glucagon-like peptide 1 release enhancers, primary assay, NCI-H716 cell line, NPC library (AID 1117341;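 active = compound raises GLP1 secretion from the human gut endocrine cells, with no numeric limit stated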); settings: NCI-H716 cells, at 10 µM, stronger effect = higher value
[8] = HCT116 colon cancer cell growth inhibition, primary screen, CellTiter-Glo luminescence, NPC library (AID 1117342;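 active = compounds that lower survival of HCT116 colon cancer cells in the luminescence readout, no numeric limit stated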); settings: at 20 µM (top of the series)
[9] = CellTiter-Glo luminescent readout of SW480 viability loss, NPC library primary (AID 1117343;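 active = compounds that lower viability of the colon cancer cells in the luminescence readout, with no numeric limit stated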); settings: CellTiter-Glo luminescence; at 20 µM (top of the series) unless noted
[10] = decreased DLD-1 cellular survival, CellTiter-Glo luminescent readout, NPC compound collection, primary HTS (AID 1117346;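 active = compounds that lower survival of DLD-1 colon cancer cells in the luminescence readout, no cutoff given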); settings: DLD-1 viability, CellTiter-Glo luminescence; at 20 µM (top of the series)
[11] = differential killing of epithelial or mesenchymal cells, primary screen, imaging, PC-3E GFP, TEM4-18 mCherry, co-culture (AID 1345086;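 active = compounds killing one labelled cell type while sparing the other, by normalised counts and ratio limits, not self-fluorescent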;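 as to all read-outs here: cells exposed to compound for 72 h before imaging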;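 as to red/green cell ratio (normalised): normalised mesenchymal count divided by normalised epithelial count so high means epithelial killing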); settings: imaging cell counts, at 1 µM; for red/green cell ratio (normalised): actives lie on both sides, counts scaled to control wells, 1 = unselective
[12] = sensitizers of A549 cells to miR-34 induction, primary screen, imaging, A549 dox-inducible miR-34, nuclei and caspase counts (AID 1347080); settings: A549 miR-34 inducible, Hoechst nuclei count, 48 h
[13] = survival rescue of mitochondrial mutant cells in low glucose, primary screen, MELAS cybrids, Rieske KO mouse fibroblasts, CellTiter-Glo (AID 1508586;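 active = mean z-score across replicates of 1.96 or higher in either the MELAS or the Rieske mutant cell line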;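 also: z relative to plate mean and SD of compound and empty wells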)
[14] = molecular target: NAD(+) hydrolase SARM1 (Homo sapiens) (UniProt Q6SZW1); assay: SARM1 TIR NADase inhibitors, cell lysate, NAD-Glo luminescence (AID 1508614;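 active = compound whose remaining NAD level is above about 45 nM, limit read from the data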;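 also: higher remaining NAD means stronger inhibition of SARM1 NADase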); settings: SAM-TIR HEK293T lysate NADase, at 1 µM, stronger effect = higher value
[15] = measured here: epithelial PC-3E GFP cell survival
[16] = measured here: mesenchymal TEM4-18 mCherry cell survival
[17] = stronger effect = lower value, cell number ratio, induced over uninduced
[18] = measured here: relative caspase fold change +Dox/-Dox
[19] = measured here: total cells with miR-34 induction, stronger effect = lower value
[20] = measured here: total cells without miR-34 induction
[21] = MELAS cybrid survival, CellTiter-Glo 48 h, stronger effect = higher value
[22] = Rieske KO mouse fibroblast survival, CellTiter-Glo 72 h

NAD(+) hydrolase SARM1 (Homo sapiens), sequence (Q6SZW1 whole entry, looked up): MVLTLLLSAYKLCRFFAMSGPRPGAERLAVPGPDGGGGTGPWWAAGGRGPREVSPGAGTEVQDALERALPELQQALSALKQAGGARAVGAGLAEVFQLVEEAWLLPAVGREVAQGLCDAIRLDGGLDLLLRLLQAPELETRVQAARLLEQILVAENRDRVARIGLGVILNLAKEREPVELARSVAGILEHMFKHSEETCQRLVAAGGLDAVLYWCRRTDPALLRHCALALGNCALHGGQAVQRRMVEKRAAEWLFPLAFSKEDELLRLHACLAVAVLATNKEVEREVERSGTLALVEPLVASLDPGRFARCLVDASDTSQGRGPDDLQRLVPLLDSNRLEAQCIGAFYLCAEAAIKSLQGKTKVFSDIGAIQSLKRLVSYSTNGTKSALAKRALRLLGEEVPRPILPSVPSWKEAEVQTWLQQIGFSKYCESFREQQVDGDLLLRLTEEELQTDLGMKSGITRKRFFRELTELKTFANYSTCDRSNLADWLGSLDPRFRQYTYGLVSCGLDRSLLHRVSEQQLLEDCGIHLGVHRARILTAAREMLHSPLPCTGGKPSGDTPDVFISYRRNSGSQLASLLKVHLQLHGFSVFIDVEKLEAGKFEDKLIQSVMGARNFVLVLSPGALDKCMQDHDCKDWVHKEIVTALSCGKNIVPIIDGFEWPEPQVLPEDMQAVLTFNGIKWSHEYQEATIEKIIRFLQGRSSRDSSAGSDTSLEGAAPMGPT

CC(C)(Oc1ccc(C2CC2(Cl)Cl)cc1)C(=O)O (stereo unspecified)
survival [1]: 3.17 (inactive)
parasite load remaining [2]: 67% (inactive)
viability [2]: 69.5%
nuclear beta-catenin stimulation ([3]; at 10 µM): -1.2% (inactive)
nuclear beta-catenin stimulation ([3]; stimulation, at 2 µM): -1%
insulin secretion stimulation [4]: -1.6% (inactive)
viability decrease [5]: 0.1% (inactive)
tube area decrease [6]: -3% (inactive)
GLP1 secretion stimulation [7]: 1.4% (active)
inhibition of viability [8]: -3.5% (inactive)
viability decrease (inhibition) [9]: -7.2% (inactive)
viability decrease (inhibition) [10]: -11.1% (inactive)
red/green cell ratio (normalised) [11]: 1.11 (inactive)
normalised cell number [11, 15]: 1.15
normalised cell number [11, 16]: 1.28
fold change [12, 17]: 1.01 (inactive) and 0.95 (inactive) and 0.923 (inactive)
fold change [12, 18]: 2.14 and 0.705 and 0.604
cell count [12, 19]: 9720 and 9780 and 8880
cell count [12, 20]: 9650 and 10300 and 9610
z-score [13, 21]: -0.289 (inactive) and 0.864 (inactive)
z-score [13, 22]: -0.625 and 0.179
remaining NAD [14]: 10 nM (inactive)

O=[N+]([O-])c1ccc(O)c2ncccc12
nuclear beta-catenin stimulation ([3]; at 10 µM): 45.6% (active)
nuclear beta-catenin stimulation ([3]; stimulation, at 2 µM): 1.9%
insulin secretion stimulation [4]: -1.1% (inactive)
viability decrease [5]: 95.8% (active)
tube area decrease [6]: 102% (active)
GLP1 secretion stimulation [7]: -11.4% (inactive)
inhibition of viability [8]: 76.5% (active)
viability decrease (inhibition) [9]: 112% (active)
viability decrease (inhibition) [10]: 80.7% (active)
red/green cell ratio (normalised) [11]: 0.89 (inactive)
normalised cell number [11, 15]: 1.07
normalised cell number [11, 16]: 0.95
fold change [12, 17]: 0.979 (inactive)
fold change [12, 18]: 0.972
cell count [12, 19]: 2410
cell count [12, 20]: 2460
remaining NAD [14]: 10 nM (inactive)

COc1cccc2c1C(=O)c1c(O)c3c(c(O)c1C2=O)C[C@@](O)(C(C)=O)C[C@@H]3O[C@H]1C[C@H](N)[C@H](O)[C@H](C)O1
parasite load remaining [2]: -58.1% (inactive) and -0.15% (inactive) and 3.79% (active)
viability [2]: 28.9% and 25.6% and 228%
nuclear beta-catenin stimulation ([3]; at 10 µM): 61.7% (active)
nuclear beta-catenin stimulation ([3]; stimulation, at 2 µM): 102%
insulin secretion stimulation [4]: -0.6% (inactive)
viability decrease [5]: 65.5% (active)
tube area decrease [6]: -9.1% (active)
GLP1 secretion stimulation [7]: 3.4% (inactive)
inhibition of viability [8]: 88.6% (active)
viability decrease (inhibition) [9]: 127% (active)
viability decrease (inhibition) [10]: 93.9% (active)
red/green cell ratio (normalised) [11]: 2.72 (active)
normalised cell number [11, 15]: 0.23
normalised cell number [11, 16]: 0.62
fold change [12, 17]: 0.88 (inactive) and 0.929 (inactive) and 0.993 (inactive)
fold change [12, 18]: 0.91 and 1.93 and 1.28
cell count [12, 19]: 2140 and 2610 and 2580
cell count [12, 20]: 2420 and 2800 and 2590
z-score [13, 21]: -1.94 (inactive) and 4.97 (active)
z-score [13, 22]: -1.44 and -0.671
remaining NAD [14]: 10 nM (inactive)

CC(O)CN(CCN(CC(C)O)CC(C)O)CC(C)O (stereo unspecified)
nuclear beta-catenin stimulation ([3]; at 10 µM): 2% (inactive)
nuclear beta-catenin stimulation ([3]; stimulation, at 2 µM): 2.5%
insulin secretion stimulation [4]: 0.5% (inactive)
viability decrease [5]: -38.9% (inactive)
tube area decrease [6]: 5.2% (inactive)
GLP1 secretion stimulation [7]: -4.1% (inactive)
inhibition of viability [8]: 3.07% (inactive)
viability decrease (inhibition) [9]: 18.9% (inactive)
viability decrease (inhibition) [10]: -3.8% (inactive)
red/green cell ratio (normalised) [11]: 1.23 (inactive)
normalised cell number [11, 15]: 0.98
normalised cell number [11, 16]: 1.2
fold change [12, 17]: 1.01 (inactive)
fold change [12, 18]: 0.821
cell count [12, 19]: 9510
cell count [12, 20]: 9380
